Reference: PubChem BioAssay AID1159580 (chemical genetic matrix, 2015)
Among all 5,500 compounds or so, about 2,000 (36%) were called active. About 18% were inconclusive and are not listed. The list shows a part of the results. Values without a mark were called inactive. Cut-off read from the data, not from the text of the source: active = normalized growth mostly below about 0.91 (no sharp cut-off); inconclusive = no clear call, values can overlap the other calls; inactive = mostly above about 0.92.

Test: chemical genetic growth profiling, strain panel (AID 1159580);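 note: tested at 20 µM; growth read once vehicle control cultures reached saturation at 30 °C; 1 = growth at the plate median or of vehicle wells; lower values mean less growth of the strain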
Details: S. cerevisiae deletion strains, growth OD

For `O=S(=O)(Nc1csc(C(F)(F)F)c1-c1ccccc1)c1cc(Br)c(Br)s1`, the normalized growth (locus YAR019C, strain CDC15, hits give low values) was 0.957, the normalized growth (locus YBL105C, strain PKC1, hits give low values) was 0.952 and the normalized growth (locus YBR135W, strain CKS1, hits give low values) was 0.96. The normalized growth (locus YBR136W, strain MEC1, hits give low values) was 0.93, the normalized growth (locus YBR160W, strain CDC28, hits give low values) was 0.961 and the normalized growth (locus YDL017W, strain CDC7, hits give low values) was 0.955. For the same molecule, the normalized growth (locus YDL028C, strain MPS1, hits give low values) was 0.935, the normalized growth (locus YDL101C, strain DUN1, hits give low values) was 0.968 and the normalized growth (locus YDL108W, strain KIN28, hits give low values) was 0.939. The normalized growth (locus YDL132W, strain cdc53, hits give low values) was 0.971, the normalized growth (locus YDL214C, strain PRR2, hits give low values) was 0.927 and the normalized growth (locus YDR052C, strain DBF4, hits give low values) was 0.961. For the same molecule, the normalized growth (locus YDR054C, strain cdc34, hits give low values) was 0.96, the normalized growth (locus YDR226W, strain ADK1, hits give low values) was 0.953 and the normalized growth (locus YDR477W, strain SNF1, hits give low values) was 0.91. The normalized growth (locus YER123W, strain YCK3, hits give low values) was 0.899, the normalized growth (locus YER133W, strain GLC7, hits give low values) was 0.959 and the normalized growth (locus YFL009W, strain cdc4, hits give low values) was 0.968. For the same molecule, the normalized growth (locus YFL029C, strain CAK1, hits give low values) was 0.949, the normalized growth (locus YFR003C, strain YPI1, hits give low values) was 0.961 and the normalized growth (locus YFR019W, strain FAB1, hits give low values) was 0.852. It also gave a normalized growth (locus YFR028C, strain CDC14, hits give low values) of 0.974, a normalized growth (locus YGR040W, strain KSS1, hits give low values) of 0.912 and a normalized growth (locus YGR052W, strain FMP48, hits give low values) of 0.873. The normalized growth (locus YGR092W, strain DBF2, hits give low values) was 0.804, the normalized growth (locus YHR030C, strain SLT2, hits give low values) was 0.305 (active) and the normalized growth (locus YHR079C, strain IRE1, hits give low values) was 0.814. The normalized growth (locus YHR082C, strain KSP1, hits give low values) was 0.654, the normalized growth (locus YHR205W, strain SCH9, hits give low values) was 0.887 and the normalized growth (locus YIL147C, strain SLN1, hits give low values) was 0.951. For the same molecule, the normalized growth (locus YJL095W, strain BCK1, hits give low values) was 0.911, the normalized growth (locus YJL128C, strain PBS2, hits give low values) was 0.956 and the normalized growth (locus YJL157C, strain FAR1, hits give low values) was 0.948. The normalized growth (locus YJR016C, strain ILV3, hits give low values) was 0.962, the normalized growth (locus YJR066W, strain TOR1 (second series), hits give low values) was 0.962 and the normalized growth (locus YJR066W, strain TOR1, hits give low values) was 0.861. The normalized growth (locus YKL048C, strain ELM1, hits give low values) was 0.894, the normalized growth (locus YKL067W, strain YNK1, hits give low values) was 0.943 and the normalized growth (locus YKL101W, strain HSL1, hits give low values) was 0.79. The normalized growth (locus YKL193C, strain SDS22, hits give low values) was 0.964, the normalized growth (locus YKL203C, strain TOR2, hits give low values) was 0.964 and the normalized growth (locus YLR113W, strain HOG1, hits give low values) was 0.8 (active). For the same molecule, the normalized growth (locus YLR133W, strain CKI1, hits give low values) was 0.871, the normalized growth (locus YLR403W, strain SFP1, hits give low values) was 0.906 and the normalized growth (locus YML070W, strain DAK1, hits give low values) was 0.897. The normalized growth (locus YMR001C, strain CDC5, hits give low values) was 0.957, the normalized growth (locus YMR205C, strain PFK2 (second series), hits give low values) was 0.907 and the normalized growth (locus YMR277W, strain FCP1, hits give low values) was 0.968. For the same molecule, the normalized growth (locus YNL006W, strain LST8, hits give low values) was 0.973, the normalized growth (locus YNL020C, strain ARK1, hits give low values) was 0.837 and the normalized growth (locus YNL161W, strain CBK1, hits give low values) was 0.957. The normalized growth (locus YNL183C, strain NPR1, hits give low values) was 0.814, the normalized growth (locus YNL207W, strain RIO2, hits give low values) was 0.959 and the normalized growth (locus YNL222W, strain SSU72, hits give low values) was 0.955. The normalized growth (locus YNL307C, strain MCK1 (second series), hits give low values) was 0.81, the normalized growth (locus YOL078W, strain AVO1, hits give low values) was 0.964 and the normalized growth (locus YOL136C, strain PFK27, hits give low values) was 0.878. The normalized growth (locus YOR061W, strain CKA2, hits give low values) was 0.696, the normalized growth (locus YOR119C, strain RIO1, hits give low values) was 0.948 and the normalized growth (locus YOR231W, strain MKK1, hits give low values) was 0.879. It also gave a normalized growth (locus YOR329C, strain SCD5, hits give low values) of 0.954, a normalized growth (locus YPL031C, strain PHO85, hits give low values) of 0.844 and a normalized growth (locus YPL153C, strain RAD53, hits give low values) of 0.88. For the same molecule, the normalized growth (locus YPL204W, strain HRR25, hits give low values) was 0.89, the normalized growth (locus YPL209C, strain IPL1, hits give low values) was 0.96 and the normalized growth (locus YPL256C, strain CLN2, hits give low values) was 0.712 (active). The normalized growth (locus YPR025C, strain CCL1, hits give low values) was 0.958, the normalized growth (locus YPR106W, strain ISR1, hits give low values) was 0.961 and the normalized growth (locus YPR111W, strain DBF20, hits give low values) was 0.943. For the same molecule, the normalized growth (strain NNK1, hits give low values) was 0.966 and the normalized growth (strain TSCII, hits give low values) was 0.963.
